Tests used:
[1] = target: 26S proteasome regulatory subunit 7 homolog (UniProt P33299); assay: cross-link between two proteins; cross-linking mass spectrometry
[2] = target: Proteasome subunit beta type-5 (UniProt P30656); assay: as above
[3] = target: 26S proteasome regulatory subunit 6B homolog (UniProt P33298); assay: as above
[4] = target: 26S proteasome regulatory subunit 8 homolog (UniProt Q01939); assay: as above
[5] = target: 26S proteasome regulatory subunit RPN6 (UniProt Q12377); assay: as above
[6] = target: 26S proteasome regulatory subunit RPN5 (UniProt Q12250); assay: as above
[7] = target: 26S proteasome regulatory subunit RPN8 (UniProt Q08723); assay: as above
[8] = target: 26S proteasome regulatory subunit RPN9 (UniProt Q04062); assay: as above
[9] = target: 26S proteasome regulatory subunit RPN1 (UniProt P38764); assay: as above
[10] = target: Ubiquitin C-terminal hydrolase RPN11 (UniProt P43588); assay: as above
[11] = target: 26S proteasome subunit RPT4 (UniProt P53549); assay: as above
[12] = target: Proteasome subunit beta type-1 (UniProt P38624); assay: as above
[13] = target: Proteasome subunit beta type-7 (UniProt P30657); assay: as above
[14] = target: 26S proteasome regulatory subunit 4 homolog (UniProt P40327); assay: as above
[15] = target: Probable 26S proteasome regulatory subunit p28 (UniProt P50086); assay: as above
[16] = target: 26S proteasome regulatory subunit RPN7 (UniProt Q06103); assay: as above
[17] = target: Proteasome subunit alpha type-4 (UniProt P40303); assay: as above
[18] = target: 26S proteasome subunit RPT4 (UniProt P53549); assay: cross-link between two proteins; affinity purification or IP with mass spectrometry; cross-linking mass spectrometry
[19] = target: Ubiquitin carboxyl-terminal hydrolase 6 (UniProt P43593); assay: cross-link between two proteins; cross-linking mass spectrometry
[20] = target: Proteasome subunit alpha type-6 (UniProt P40302); assay: as above
[21] = target: Proteasome subunit alpha type-1 (UniProt P21243); assay: as above

Measured: listed as a hit

Chain of 26S proteasome regulatory subunit RPN9 (Q04062 whole entry): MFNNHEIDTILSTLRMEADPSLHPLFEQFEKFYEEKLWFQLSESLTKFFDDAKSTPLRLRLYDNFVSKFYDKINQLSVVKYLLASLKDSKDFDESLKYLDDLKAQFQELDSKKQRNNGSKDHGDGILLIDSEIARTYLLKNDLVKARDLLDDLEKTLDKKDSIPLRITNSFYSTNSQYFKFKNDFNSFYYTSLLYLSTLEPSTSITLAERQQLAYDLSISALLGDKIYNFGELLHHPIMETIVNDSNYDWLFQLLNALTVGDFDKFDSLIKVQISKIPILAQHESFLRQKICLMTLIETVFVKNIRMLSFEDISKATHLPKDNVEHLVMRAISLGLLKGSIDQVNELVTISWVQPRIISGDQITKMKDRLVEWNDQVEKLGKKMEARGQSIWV
Chain of 26S proteasome regulatory subunit 4 homolog (P40327 whole entry): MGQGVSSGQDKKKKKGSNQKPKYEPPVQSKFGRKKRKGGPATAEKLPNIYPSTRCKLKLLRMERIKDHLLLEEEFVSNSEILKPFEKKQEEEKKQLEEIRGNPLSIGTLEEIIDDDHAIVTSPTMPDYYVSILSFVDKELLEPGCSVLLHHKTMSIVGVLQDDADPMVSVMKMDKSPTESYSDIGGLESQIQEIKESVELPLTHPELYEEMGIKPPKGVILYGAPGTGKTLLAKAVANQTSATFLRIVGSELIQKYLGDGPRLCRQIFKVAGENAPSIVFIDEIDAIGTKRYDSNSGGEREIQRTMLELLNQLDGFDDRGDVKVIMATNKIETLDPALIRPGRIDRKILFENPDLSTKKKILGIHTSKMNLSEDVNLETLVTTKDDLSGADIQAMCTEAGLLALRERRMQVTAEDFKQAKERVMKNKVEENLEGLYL
Chain of 26S proteasome regulatory subunit RPN1 (P38764 whole entry): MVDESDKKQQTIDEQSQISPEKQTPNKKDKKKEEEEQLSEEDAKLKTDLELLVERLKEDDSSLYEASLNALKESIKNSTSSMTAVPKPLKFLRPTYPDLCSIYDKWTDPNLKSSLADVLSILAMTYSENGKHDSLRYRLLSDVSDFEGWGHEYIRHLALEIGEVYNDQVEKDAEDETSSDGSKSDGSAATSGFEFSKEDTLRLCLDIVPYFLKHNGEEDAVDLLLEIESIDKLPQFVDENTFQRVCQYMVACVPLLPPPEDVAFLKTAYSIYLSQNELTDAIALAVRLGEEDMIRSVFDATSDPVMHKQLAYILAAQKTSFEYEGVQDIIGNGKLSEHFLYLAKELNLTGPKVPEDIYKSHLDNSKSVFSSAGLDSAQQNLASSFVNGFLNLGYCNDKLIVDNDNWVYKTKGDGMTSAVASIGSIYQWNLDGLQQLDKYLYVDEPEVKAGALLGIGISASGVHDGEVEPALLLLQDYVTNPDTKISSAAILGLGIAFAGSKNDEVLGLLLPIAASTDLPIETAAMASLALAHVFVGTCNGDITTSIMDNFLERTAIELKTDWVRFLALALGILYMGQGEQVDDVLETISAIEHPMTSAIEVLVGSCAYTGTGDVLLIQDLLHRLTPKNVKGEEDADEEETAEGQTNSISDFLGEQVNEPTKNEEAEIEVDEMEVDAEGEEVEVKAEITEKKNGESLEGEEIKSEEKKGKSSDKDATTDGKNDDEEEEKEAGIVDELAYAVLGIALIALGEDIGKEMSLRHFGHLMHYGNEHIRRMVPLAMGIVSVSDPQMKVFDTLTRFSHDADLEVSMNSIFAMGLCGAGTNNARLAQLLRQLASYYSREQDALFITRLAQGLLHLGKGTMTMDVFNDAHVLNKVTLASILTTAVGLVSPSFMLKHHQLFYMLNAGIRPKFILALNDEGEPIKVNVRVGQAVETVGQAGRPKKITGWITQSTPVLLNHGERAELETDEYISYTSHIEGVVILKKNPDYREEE
Chain of 26S proteasome subunit RPT4 (P53549 whole entry): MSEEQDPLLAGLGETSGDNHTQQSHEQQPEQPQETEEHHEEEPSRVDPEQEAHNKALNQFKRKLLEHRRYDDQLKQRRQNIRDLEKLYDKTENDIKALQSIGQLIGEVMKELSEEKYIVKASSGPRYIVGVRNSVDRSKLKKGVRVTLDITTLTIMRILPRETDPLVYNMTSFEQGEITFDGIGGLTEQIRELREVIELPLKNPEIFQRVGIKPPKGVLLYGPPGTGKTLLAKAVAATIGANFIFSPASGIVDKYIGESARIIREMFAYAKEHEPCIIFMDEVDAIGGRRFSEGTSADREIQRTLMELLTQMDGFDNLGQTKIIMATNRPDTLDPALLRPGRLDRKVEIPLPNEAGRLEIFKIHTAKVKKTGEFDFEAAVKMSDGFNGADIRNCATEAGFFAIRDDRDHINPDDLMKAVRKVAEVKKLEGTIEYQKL
Chain of 26S proteasome regulatory subunit RPN5 (Q12250 whole entry): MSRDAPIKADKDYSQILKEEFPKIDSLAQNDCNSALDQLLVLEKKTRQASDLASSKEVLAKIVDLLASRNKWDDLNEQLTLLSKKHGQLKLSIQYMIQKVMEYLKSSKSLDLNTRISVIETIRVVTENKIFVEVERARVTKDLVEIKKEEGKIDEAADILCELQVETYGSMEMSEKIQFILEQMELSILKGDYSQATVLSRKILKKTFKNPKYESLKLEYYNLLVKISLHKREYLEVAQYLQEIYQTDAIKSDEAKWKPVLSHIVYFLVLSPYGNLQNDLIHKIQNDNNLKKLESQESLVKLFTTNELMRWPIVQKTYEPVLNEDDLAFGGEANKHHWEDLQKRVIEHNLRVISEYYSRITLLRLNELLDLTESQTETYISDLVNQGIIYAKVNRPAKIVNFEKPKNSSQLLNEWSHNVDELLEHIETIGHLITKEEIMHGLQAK
Chain of 26S proteasome regulatory subunit RPN8 (Q08723 whole entry): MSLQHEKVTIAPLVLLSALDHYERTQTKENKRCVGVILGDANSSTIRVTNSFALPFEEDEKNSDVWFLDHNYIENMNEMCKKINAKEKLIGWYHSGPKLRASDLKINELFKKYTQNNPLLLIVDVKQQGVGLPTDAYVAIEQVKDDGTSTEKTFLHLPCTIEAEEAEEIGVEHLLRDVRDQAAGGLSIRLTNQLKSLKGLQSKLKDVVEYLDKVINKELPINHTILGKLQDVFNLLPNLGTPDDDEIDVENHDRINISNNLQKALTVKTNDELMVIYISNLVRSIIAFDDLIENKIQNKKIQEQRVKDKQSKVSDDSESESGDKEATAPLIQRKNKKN
Chain of 26S proteasome regulatory subunit 8 homolog (Q01939 whole entry): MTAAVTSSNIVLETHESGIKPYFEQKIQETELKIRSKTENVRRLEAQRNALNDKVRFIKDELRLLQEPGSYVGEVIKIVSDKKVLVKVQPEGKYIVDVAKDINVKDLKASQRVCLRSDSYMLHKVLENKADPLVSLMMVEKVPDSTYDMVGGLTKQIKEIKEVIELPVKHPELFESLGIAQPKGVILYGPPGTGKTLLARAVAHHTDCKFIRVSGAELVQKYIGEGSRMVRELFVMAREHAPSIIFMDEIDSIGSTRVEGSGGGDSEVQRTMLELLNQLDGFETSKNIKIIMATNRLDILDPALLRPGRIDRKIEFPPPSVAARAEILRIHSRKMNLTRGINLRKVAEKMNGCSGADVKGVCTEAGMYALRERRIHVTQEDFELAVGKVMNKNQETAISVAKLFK
Chain of 26S proteasome regulatory subunit 6B homolog (P33298 whole entry): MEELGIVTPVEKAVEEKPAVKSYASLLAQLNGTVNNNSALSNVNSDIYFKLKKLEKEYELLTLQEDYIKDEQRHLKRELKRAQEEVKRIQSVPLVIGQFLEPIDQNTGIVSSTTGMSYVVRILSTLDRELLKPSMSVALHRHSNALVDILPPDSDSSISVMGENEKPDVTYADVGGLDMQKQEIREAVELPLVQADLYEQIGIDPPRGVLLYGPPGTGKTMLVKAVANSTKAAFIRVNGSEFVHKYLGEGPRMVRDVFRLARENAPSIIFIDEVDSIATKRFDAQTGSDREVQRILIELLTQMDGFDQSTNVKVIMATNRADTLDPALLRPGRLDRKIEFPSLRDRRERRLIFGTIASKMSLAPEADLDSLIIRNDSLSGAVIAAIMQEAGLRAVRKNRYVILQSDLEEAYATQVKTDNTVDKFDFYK
Chain of 26S proteasome regulatory subunit RPN7 (Q06103 whole entry): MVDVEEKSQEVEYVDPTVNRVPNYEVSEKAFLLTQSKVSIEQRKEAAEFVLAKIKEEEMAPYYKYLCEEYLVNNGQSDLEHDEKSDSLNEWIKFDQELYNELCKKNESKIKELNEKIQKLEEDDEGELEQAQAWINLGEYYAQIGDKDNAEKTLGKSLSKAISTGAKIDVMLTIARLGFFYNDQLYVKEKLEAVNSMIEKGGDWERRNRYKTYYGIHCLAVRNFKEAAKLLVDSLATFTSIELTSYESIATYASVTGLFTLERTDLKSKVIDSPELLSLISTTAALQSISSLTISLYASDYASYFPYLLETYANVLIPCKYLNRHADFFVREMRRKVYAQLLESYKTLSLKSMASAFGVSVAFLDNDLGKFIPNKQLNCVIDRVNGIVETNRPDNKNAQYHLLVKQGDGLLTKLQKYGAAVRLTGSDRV
Chain of 26S proteasome regulatory subunit 7 homolog (P33299 whole entry): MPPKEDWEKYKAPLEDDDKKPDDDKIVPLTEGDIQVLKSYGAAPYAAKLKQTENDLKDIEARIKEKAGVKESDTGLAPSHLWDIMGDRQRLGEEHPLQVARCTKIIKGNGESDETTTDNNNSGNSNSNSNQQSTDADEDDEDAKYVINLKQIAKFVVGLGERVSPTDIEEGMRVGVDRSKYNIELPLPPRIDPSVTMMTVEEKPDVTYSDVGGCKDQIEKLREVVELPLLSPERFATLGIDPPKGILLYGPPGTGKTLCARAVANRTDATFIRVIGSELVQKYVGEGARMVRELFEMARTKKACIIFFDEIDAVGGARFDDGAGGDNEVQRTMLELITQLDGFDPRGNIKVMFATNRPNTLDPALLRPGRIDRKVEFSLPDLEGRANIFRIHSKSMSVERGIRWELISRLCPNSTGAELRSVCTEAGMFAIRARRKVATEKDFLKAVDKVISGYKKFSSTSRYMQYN

Proteasome subunit alpha type-5, P32379
yes: [1]

Proteasome subunit beta type-4, P22141
yes: [2]

Proteasome subunit alpha type-2, P23639
yes: [3] | [4] | [5]

Probable 26S proteasome regulatory subunit p28, P50086
yes: [4] | [5]

26S proteasome regulatory subunit 6A, P33297
yes: [3] | [4] | [6] | [7]

26S proteasome subunit RPT4, P53549
yes: [4] | [6] | [7] | [8]

Ubiquitin C-terminal hydrolase RPN11, P43588
yes: [8]

26S proteasome regulatory subunit RPN2, P32565
yes: [3] | [1] | [9] | [5] | [7] | [10]

Proteasome subunit alpha type-1, P21243
yes: [3] | [6] | [11] | [12] | [13]

26S proteasome regulatory subunit 6B homolog, P33298
yes: [14] | [1] | [9] | [5] | [7] | [15] | [10]

26S proteasome regulatory subunit RPN12, P32496
yes: [8]

Proteasome subunit alpha type-3, P23638
yes: [14] | [4] | [5] | [16] | [17]

Heat shock protein SSA1, P10591
yes: [18]

Proteasome subunit alpha type-4, P40303
yes: [14] | [4]

26S proteasome regulatory subunit RPN10, P38886
yes: [10]

26S proteasome regulatory subunit 7 homolog, P33299
yes: [4] | [9] | [16] | [7] | [11] | [17] | [19]

26S proteasome regulatory subunit 8 homolog, Q01939
yes: [5] | [16] | [7]

Proteasome subunit beta type-6, P23724
yes: [20] | [2] | [13]

26S proteasome regulatory subunit 4 homolog, P40327
yes: [11] | [19]

Probable proteasome subunit alpha type-7, P21242
yes: [6] | [11] | [21]

26S proteasome regulatory subunit RPN1, P38764
yes: [14] | [4] | [16] | [7] | [11] | [10] | [19]

— article PMC6753376
